# Reference: PubChem BioAssay (NCATS)
# Inconclusive results are not listed. Where a call stands in place of a potency, no number is given. Active and inactive are the calls of the source. Calls follow the shape of the dose curve; as a rule, active = well fitted cell-killing curve with a large enough effect; inconclusive = small, poorly fitted or top-dose-only effect, or effect the other way; inactive = no such curve, though single readings can be large or run the other way.
# Assay: qHTS of pediatric cancer cell lines to identify multiple opportunities for drug repurposing: Confirmatory screen for LAN-5 cells (AID 1347113); also: nearly all actives have a fitted effect of over 65% in size
# Conditions: LAN-5 neuroblastoma cell viability; series mostly up to 45.9 µM
# Source text: Drug repurposing or repositioning has been offered as a strategy for drug development in oncology programs. This approach has special potential for childhood cancers and other rare or orphan diseases, where the expected return on new drug development has been a disincentive to pharmaceuticals.
# In this project we exploit the poly-pharmacology of drugs to discover new indications via phenotypic screening of a panel of 19 well-characterized cell lines derived from solid tumors seen in children and adolescents. The goal is to identify approved drugs with previously unrecognized anticancer properties that has the potential to reveal new mechanisms and biological processes involved in carcinogenesis or drug resistance. We employed a titration-based paradigm (quantitative high-throughput screening or qHTS), where all compounds were tested at multiple concentrations for their effect on cell viability. Concentration-response curves (CRCs) were derived directly from the primary screen, and both potency and efficacy values were used to identify compounds with robust bioactivity profiles. We screened the NIH Chemical Genomics Center (NCGC) Pharmaceutical Collection (NPC) and Mechanism Interrogation Plate (MIPE) small molecule collections of approved and investigational compounds against these cell lines; and measured metabolically active cells after 48 hours of compound treatment as a proxy for cell viability.
# Assay Submitter: Nathalia J. Martinez, National Center for Advancing Translational Sciences, National Institutes of Health, Rockville, MD, USA; email: natalia.martinez@nih.gov
# [1] Shen, M et al. Quantitative high-throughput phenotypic screening of pediatric cancer cell lines identifies multiple opportunities for drug repurposing. Oncotarget 2017 Dec 19;9(4):4758-4772. PMID 29435139.
# The cells were obtained from University of North Carolina (UNC), Pediatric Preclinical Testing Program (PPT), and Coriell Institute (CI).
# qHTS cell viability assay:
# Cells were assayed in growth media at a density of 500-1,000 cells/well. Five microliters of cells were dispensed into 1,536-well, white, solid-bottom, TC-treated plates (Greiner Bio One) using a multidrop dispenser and incubated at 37 degrees C, 5% CO2, under a humidified atmosphere for 5 hours. Twenty-three nanoliters of compounds and controls (neutral control DMSO or positive control bortezomib at final concentration of 2.3 µM) were subsequently transferred by Kalypsys pintool. For primary screens, the MIPE collection was tested at 11-point dilutions (final concentrations range from 0.78 nM to 46 µM) and the NPC collection at 8-point dilutions (final concentrations range from 0.59 nM to 46 µM). Compounds tested in follow-up screens were assayed at 11-point dilutions. Cells were incubated for 48 hours, followed by addition of 3 µL of CellTiter-Glo (Promega). After a 15 min incubation at room temperature, samples were analyzed for luminescence intensity using a ViewLux High-throughput CCD imager equipped with clear filters.
# Potency is read from the fitted curve at half-maximal effect.
row,SMILES,Potency
1,CCC1(c2ccccc2)C(=O)NCNC1=O,inactive
2,COc1cc2c(c(OC)c1OC)-c1ccc(OC)c(=O)cc1[C@@H](NC(C)=O)CC2,89.1 nM (active)
3,CC[C@@]1(O)C(=O)OCc2c1cc1n(c2=O)Cc2cc3c(CN(C)C)c(O)ccc3nc2-1,185 nM (active)
4,CC(C)C(=O)Nc1ccc([N+](=O)[O-])c(C(F)(F)F)c1,inactive
5,COC(=O)Nc1nc2ccc(C(=O)c3cccs3)cc2[nH]1,522 nM (active)
6,NC(=O)NO,inactive
7,CC(COc1ccccc1)N(CCCl)Cc1ccccc1 (configuration not stated),20800 nM (active)
8,CN(Cc1cnc2nc(N)nc(N)c2n1)c1ccc(C(=O)N[C@@H](CCC(=O)O)C(=O)O)cc1,inactive
9,O=C1c2c(O)ccc(O)c2C(=O)c2c(NCCNCCO)ccc(NCCNCCO)c21,165 nM (active)
10,CC(CCc1ccc(O)cc1)NCCc1ccc(O)c(O)c1 (configuration not stated),inactive
11,Clc1ccc(C(c2ccccc2Cl)C(Cl)Cl)cc1 (configuration not stated),inactive
12,Clc1ccc2nsnc2c1NC1=NCCN1,inactive
13,NC12CC3CC(CC(C3)C1)C2,inactive
14,CN1CCN(CCCN2c3ccccc3Sc3ccc(Cl)cc32)CC1,16500 nM (active)
15,CS(=O)(=O)Nc1ccc([N+](=O)[O-])cc1Oc1ccccc1,inactive
16,O=C(Nc1ccc([N+](=O)[O-])cc1Cl)c1cc(Cl)ccc1O,3230 nM (active)
17,CCCCc1oc2ccccc2c1C(=O)c1cc(I)c(OCCN(CC)CC)c(I)c1,35500 nM (active)
